The list is not random: actives were taken first. Their share in the collection is about 7%.
ADAM10 inh: human ADAM10 inhibitors, primary screen, biochemical, QFRET, HTS. Disintegrin and metalloproteinase domain-containing protein 10 (Homo sapiens), O14672. recombinant ADAM10, EDANS/DABCYL FRET peptide cleavage, 3 h. inhibition, % at 7 µM. 370,000 compounds, 0.62% hits;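 active means inhibition above a per-campaign cutoff equal to the mean of compounds falling between control-based bounds plus 3 SD, cut at about 20% in these data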
Target sequence (O14672 214-748 limits assumed): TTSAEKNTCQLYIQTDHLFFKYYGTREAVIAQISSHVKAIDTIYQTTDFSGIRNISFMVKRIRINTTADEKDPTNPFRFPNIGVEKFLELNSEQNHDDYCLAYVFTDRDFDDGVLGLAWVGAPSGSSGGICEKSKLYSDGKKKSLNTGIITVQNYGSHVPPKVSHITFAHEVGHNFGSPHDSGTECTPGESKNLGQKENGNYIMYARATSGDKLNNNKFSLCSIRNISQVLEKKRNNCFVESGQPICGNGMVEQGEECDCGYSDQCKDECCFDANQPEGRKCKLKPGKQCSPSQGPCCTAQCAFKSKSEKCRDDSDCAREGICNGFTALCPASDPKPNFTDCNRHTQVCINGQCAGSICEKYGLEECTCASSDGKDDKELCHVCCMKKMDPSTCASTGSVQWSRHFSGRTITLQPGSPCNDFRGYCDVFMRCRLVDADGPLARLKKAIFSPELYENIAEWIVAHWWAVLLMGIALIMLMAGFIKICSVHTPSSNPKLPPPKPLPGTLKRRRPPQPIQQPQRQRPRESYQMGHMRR
KLK7 zymogen act: proKLK7 zymogen activators, primary screen, biochemical, fluorescence intensity; activation, % at 7 µM; purified proKLK7, EDANS-DABCYL substrate fluorescence; 100% is mature enzyme control, 0% vehicle; AID 652039, 2013; Kallikrein-7 (Homo sapiens), P49862; 370,000 compounds, 0.9% hits;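 active means activation above the mean of all tested compounds plus 3 SD, computed per campaign excluding outliers beyond control limits, cut at about 13% in these data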
rCAG RNA binder: binders of r(CAG) RNA repeats, primary screen, biochemical, fluorescence. r(CAG) RNA repeat, TO-PRO-1 dye displacement fluorescence. inhibition, % at 3 µM. 370,000 compounds, 1.3% hits. AID 651821, 2012;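 active means inhibition above the plate cutoff, the mean of all test compounds on that plate plus 3 SD, cut at about 35% in these data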;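 further: higher means more dye released from RNA so lower well fluorescence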
NR3A LBD binder: binders of NR3A ligand-binding domain, primary screen, biophysical, differential scanning fluorimetry, uHTS. NR3A LBD differential scanning fluorimetry, Tm shift; 0% = protein alone, 100% = glycine-bound protein. Glutamate receptor ionotropic, NMDA 3A (GRIN3A) ligand-binding domain. Tm shift relative to glycine control, % at 25 µM. 340,000 compounds, 2.5% hits. AID 1259313, 2017;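 active means melting temperature shift of at least 10% of the positive control shift, at one fixed dose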
AHR activator: AHR activators, primary screen, cell-based, luminescence, luciferase reporter, human | 320,000 compounds, 2.5% hits | AID 2796, 2010 | activation, % at 5 µM | Aryl hydrocarbon receptor (Homo sapiens), P35869 | AHR-responsive luciferase reporter cells; in the data active means activation above about 47%
ADAM17 inh: ADAM17 inhibitors, primary screen, biochemical, QFRET; AID 720648, 2013; inhibition, % at 6.95 µM; recombinant ADAM17, EDANS/DABCYL FRET peptide cleavage; 370,000 compounds, 0.83% hits;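 active means inhibition above the mean of compounds lying between control limits plus 3 SD, set per campaign, cut at about 8.5% in these data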
Numbers stand for hits; . = inactive; / = no result given.

SMILES	ADAM10 inh	KLK7 zymogen act	rCAG RNA binder	NR3A LBD binder	AHR activator	ADAM17 inh
CN1CCN(C(=O)c2cccc(-c3cccc4nccn34)c2)CC1	.	.	.	/	/	.
CCn1c(SCC(=O)N2CCCCC2)nc2c([nH]c3ccccc32)c1=O	.	.	.	/	/	.
COCCNc1ncnc2c1[nH]c1ccccc12	.	.	.	.	74	.
CC(C)OC(=O)/C(C#N)=C/c1c[nH]c2ccccc12	.	.	.	.	.	.
Cc1ccc(Cl)c(OC(=O)c2ccc(N3CCOCC3)c([N+](=O)[O-])c2)c1	.	.	.	22.1	.	.
Cc1ccccc1C(=O)O/N=C(\N)c1cccc([N+](=O)[O-])c1	.	.	.	.	94	.
N#Cc1ccc(Cn2ccc3ccc(-c4ccc5ccn(C(=O)c6ccccc6)c5c4)cc32)cc1	.	.	.	/	/	.
O=C(CN1C(=O)c2ccc([N+](=O)[O-])cc2C1=O)NCc1ccc(C(=O)O)cc1	.	.	.	.	.	.
COc1cccc(-c2coc3c(C)c4oc(=O)c(CC(=O)O)c(C)c4cc23)c1	.	.	.	.	.	.
COc1ccc2nc(NC(=O)C3CCCN(S(=O)(=O)c4cccs4)C3)sc2c1 (configuration not stated)	.	.	.	.	71	.
O=C(Cc1c[nH]c2ccccc12)Nc1ccc(Nc2cccnc2)c(-c2cc(F)cc(F)c2)c1	.	.	.	/	/	.
COc1ccc(-c2nnc3ccc(SCC(=O)Nc4nc5ccc(C)cc5s4)nn23)cc1OC	.	.	.	14	.	.
CC(=O)Nc1ccc(C2NC(=O)CCC2[N+](=O)[O-])cc1 (configuration not stated)	.	.	.	.	.	.
Cc1ccc(C)c(OCCCCn2ccnc2)c1	.	.	.	.	.	.
O=C1COc2ccccc2N1Cc1ccc(Cl)cc1	.	.	.	.	.	.
O=S(=O)(Nc1nc(-c2sccc2Cl)cs1)c1cc(Cl)ccc1Cl	/	/	/	14	.	/
Cc1ccc(/C=C2\SC(=S)N(CCC(=O)NNC(=O)c3cccnc3)C2=O)cc1	.	.	.	.	.	.
COC(=O)[C@]12C[C@H](CC(=O)NCCCCc3ccccc3)C(=O)N(Cc3cccc4ccccc34)C1=C[C@H](C1CCCC1)O[C@@H]2C	.	.	.	/	/	.
CC(C)CSc1nnc2c3ccccc3n(C)c2n1	.	.	.	.	57	.
Cc1nn(-c2ccc(Cl)cc2)c(Cl)c1/C=N/NC(=O)c1ccc(NS(=O)(=O)c2cccs2)cc1	.	.	61.6	13.8	.	.
CC(C)NC(=O)NC1C2CC3CC(C2)CC1C3 (configuration not stated)	.	.	.	13	.	.
NC(=S)NNC(=O)/C(=C/c1ccc(Br)cc1)NC(=O)c1ccccc1	.	.	.	13	.	.
CNC(=O)c1ccc(-c2ccc(F)cc2)s1	.	.	.	.	.	.
CCOC(=O)c1c(C)[nH]c(C)c1S(=O)(=O)N(C)CC(=O)Nc1ccc(C)cn1	.	.	.	.	.	.
Cc1ccc(/C=N/NC(=O)c2c[nH]c3ccccc23)s1	.	.	.	35.0	50.5	.
SMILES	ADAM10 inh	KLK7 zymogen act	rCAG RNA binder	NR3A LBD binder	AHR activator	ADAM17 inh
O=c1c(Oc2ccccc2Br)c(C(F)(F)F)oc2c(CN3CCCC3)c(O)ccc12	.	.	.	.	.	.
CNc1ccccc1/C(O)=C(\C#N)C(=O)NCc1cccc2ccccc12	.	.	.	/	/	.
Cc1[nH]c(C)c(S(=O)(=O)N2CCN(c3cccc(Cl)c3)CC2)c1C(=O)N1CCCC1	.	.	.	.	50	.
Cc1ccc(OCCSCc2nnc(NC(=O)Nc3cccc(Cl)c3)s2)cc1	.	.	.	13.9	.	.
NC(=O)N/N=C/c1cc(Br)ccc1OCC(=O)NCc1ccccc1	.	.	.	.	.	.
Oc1ccccc1-c1cc(C(F)(F)C(F)F)nc(-c2ccccc2)n1	.	.	.	14	.	.
CC1=NN(c2ccccc2)C(=O)C1N=Nc1ccc(N)cc1 (configuration not stated)	.	.	.	.	49	.

Screening results (PubChem BioAssay)
